Source: PubChem
JMJD2A Tudor = inhibitors of human JMJD2A Tudor domain; O75164; AlphaScreen JMJD2A-Tudor / H3K4me3 peptide binding; Potency, µM (series often up to 114 µM), for the others: at the top dose activity change, negative = inhibition, usual class: inhibitors; 390,000 compounds, 4.4% hits; also: % is scaled to controls: 0 for no effect and ±100 for the full control effect; nearly all actives have a fitted effect of over 50% in size
G9a inh = inhibitors of human histone lysine methyltransferase G9a; AID 504332; Q96KQ7; 350,000 compounds, 8.8% hits; Potency, µM (series often up to 102 µM), for inactives: top-dose activity, negative = inhibition, actives largely listed as inhibitors; G9a H3K9 monomethylation, AlphaScreen, 2 h; also: % is scaled to controls: 0 for no effect and ±100 for the full control effect; nearly all actives have a fitted effect of over 75% in size
Target sequence (Q96KQ7 913-1193 limits assumed): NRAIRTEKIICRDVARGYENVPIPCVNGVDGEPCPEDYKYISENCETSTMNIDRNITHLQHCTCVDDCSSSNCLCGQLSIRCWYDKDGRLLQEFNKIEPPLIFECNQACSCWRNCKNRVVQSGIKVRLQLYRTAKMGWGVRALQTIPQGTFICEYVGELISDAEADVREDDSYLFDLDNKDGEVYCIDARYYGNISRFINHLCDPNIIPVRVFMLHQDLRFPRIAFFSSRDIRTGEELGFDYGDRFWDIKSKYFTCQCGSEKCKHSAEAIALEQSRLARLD
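Quantitative HTS format: methyltransferase activity on a biotin-tagged H3K9 peptide is measured by AlphaScreen, using a rabbit anti-monomethyl-H3K9 antibody with streptavidin donor and anti-IgG acceptor beads. Final levels are 20 nM enzyme, 500 nM peptide, 20 uM SAM; 2 h RT.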
HP1b chromo inh = HP1-beta chromodomain-methylated histone interaction inhibition. AlphaScreen HP1-beta / biotin-H3K9me3 peptide binding. 390,000 compounds, 0.56% hits. P83916. Potency, µM (doses to about 114 µM), for inactives: at the highest dose activity change, negative = inhibition, hits mostly inhibitors. AID 540317; also: nearly all actives have a fitted effect of over 70% in size
Target sequence (P83916 whole entry, looked up): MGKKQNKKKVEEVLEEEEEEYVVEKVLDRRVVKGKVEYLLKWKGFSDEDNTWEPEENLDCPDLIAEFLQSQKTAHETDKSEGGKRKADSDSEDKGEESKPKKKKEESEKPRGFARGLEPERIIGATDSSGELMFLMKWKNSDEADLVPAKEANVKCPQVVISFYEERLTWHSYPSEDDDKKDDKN
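Compound inhibition of the preformed complex between 50 nM HP1-beta and 50 nM biotinylated H3K9me3 peptide was read by AlphaScreen. Buffer was PBS pH 7.4 with 0.01% Tween-20. Incubations ran 30 min at room temperature, with 10 ug/mL donor/acceptor beads.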
PLK1 PBD block = blocks phosphopeptide binding to human PLK1 polo-box domain. P53350. Plk1 PBD binding of FITC phosphopeptide, fluorescence polarization. Potency, µM, inactives show max response, negative = inhibition, usual class: inhibitors. 360,000 compounds, 2.8% hits; also: series mostly up to about 57 µM; % is scaled to controls: 0 for no effect and ±100 for the full control effect; nearly all actives have a fitted effect of over 65% in size
VDR inhibitor = inhibitors of human vitamin D receptor; VDR-SRC2-3 peptide fluorescence polarization, 2 h; 400,000 compounds, 0.93% hits; AID 504847; Potency, µM, without a hit: max response, negative = inhibition, hits mostly inhibitors; also: % is scaled to controls: 0 for no effect and ±100 for the full control effect
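Fluorescence polarization assay of small-molecule disruption of VDR binding to coregulator peptide SRC2-3. Compounds and controls pin-transferred, then read after 2 h incubation at ambient room temperature.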
BAZ2B inh = blocks human BAZ2B; Q9UIF8; AlphaScreen BAZ2B-H3K14Ac peptide displacement; Potency, µM (titrated, usually from 114 µM), for inactives: at the highest dose activity change, negative = inhibition, hits mostly inhibitors; 360,000 compounds, 4.4% hits; AID 504333; also: % is scaled to controls: 0 for no effect and ±100 for the full control effect; nearly all actives have a fitted effect of over 60% in size
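AlphaScreen displacement of biotin-H3(5-23)K14Ac peptide (50 nM final) from BAZ2B (50 nM final) in PBS pH 7.4, 0.01% Tween-20; complex preformed 30 min RT, then compounds (top 110 uM) 30 min RT, beads 20 min dark.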
The depositor's hits bear a star; [ ] = dose if it differs, or a comment. Shown are actives, neighbours in structure and some others; about 11% of the full set was active somewhere. Calls follow the shape of the dose curve; as a rule, active = well fitted curve in the direction sought with a large enough effect; inconclusive = small, poorly fitted or top-dose-only effect, or another doubt; inactive = no such curve, though single readings can be large; an effect the other way counts as inactive or inconclusive. Potency is read from the fitted curve at half-maximal effect.

Screening COc1ccc(CNC(=O)Cn2nc(C)c3c(C)n(-c4ccc(C)cc4)nc3c2=O)cc1OC returned JMJD2A Tudor 89.1µM*, HP1b chromo inh 28.9%, PLK1 PBD block -16.8%, VDR inhibitor -7.7% and BAZ2B inh 79.4µM*.
For O=C(CCC1CCCC1)N1CCN(C(=O)COc2ccccc2)CC1 the results were JMJD2A Tudor -19.2%[11.4 µM], G9a inh 50.1µM*, HP1b chromo inh -5.6%, PLK1 PBD block 23.8µM*, VDR inhibitor -27.1% and BAZ2B inh 8.6%.
O=C(NCCc1nnc2ccc(NCCCN3CCOCC3)nn12)c1ccccc1F was read as JMJD2A Tudor -9.0%, G9a inh 20.9%, HP1b chromo inh 28.2%, PLK1 PBD block 2.2%, VDR inhibitor -7.2% and BAZ2B inh 2.6%.
For CCOC(=O)CC(NC(=O)Cn1nnc(-c2ccccc2Cl)n1)c1ccc(OC)cc1 (stereo not drawn) the results were JMJD2A Tudor -9.7%, G9a inh -39.8%[59 µM], HP1b chromo inh 27.0%, PLK1 PBD block 1.8%, VDR inhibitor 6.4% and BAZ2B inh -20.0%.
For CCOc1cc(/C=N/N=C(N)N)ccc1OCc1ccc(Cl)cc1 the results were JMJD2A Tudor inconclusive, G9a inh inconclusive, HP1b chromo inh -11.4%, PLK1 PBD block -8.3%, VDR inhibitor -13.9% and BAZ2B inh inconclusive.
`CCOC(=O)CSc1cccc2cccnc12` gave JMJD2A Tudor -8.6%, G9a inh -0.2%[59 µM], HP1b chromo inh 18.5%, PLK1 PBD block 13.4µM*, VDR inhibitor -21.9% and BAZ2B inh -6.6%.
Screening CCNC(=S)NNC(=O)c1cc(-c2cccc(C)c2)nc2ccccc12 returned JMJD2A Tudor -18.6%, G9a inh inconclusive, HP1b chromo inh 9.2%, PLK1 PBD block -14.8%, VDR inhibitor 2.7% and BAZ2B inh -6.4%.
`C#CCOCCOCCOCCNc1nc(N2CCN(C(=O)[C@H](CCCN=C(N)N)n3cc(C(N)[C@H](C)CC)nn3)CC2)nc(N2CCN(C(=O)[C@H](CC(N)=O)n3cc(C(N)[C@@H](C)CC)nn3)CC2)n1` (stereo partly drawn) gave JMJD2A Tudor inconclusive, HP1b chromo inh 80.9%, PLK1 PBD block inconclusive and VDR inhibitor 7.9%.
`CO[C@H]1C=CO[C@]2(C)Oc3c(C)c(O)c4c(O)c(c5c(c4c3C2=O)NC2(CCN(CC(C)C)CC2)N=5)=NC(=O)C(C)=CC=C[C@@H](C)[C@@H](O)[C@@H](C)[C@@H](O)[C@@H](C)[C@@H](OC(C)=O)[C@@H]1C` gave G9a inh 3.3%[21.5 µM] and VDR inhibitor -3.4%.
`CC(/C=C1\SC(=S)N(CCCC(=O)Nc2ccc(C(=O)O)cc2)C1=O)=C\c1ccccc1` gave JMJD2A Tudor inconclusive, G9a inh 12.6µM*, HP1b chromo inh -28.5%, PLK1 PBD block inconclusive, VDR inhibitor -22.4% and BAZ2B inh 39.8µM*.
Screening O=C(CCCN1C(=O)c2ccccc2C1=O)NC1=NCCS1 returned JMJD2A Tudor 31.6µM*, G9a inh 3.8%[59 µM], HP1b chromo inh 24.4%, PLK1 PBD block -3.7%, VDR inhibitor -15.4% and BAZ2B inh -7.9%.
Screening CCOC(=O)CSc1nc(C)cc(C)n1 returned JMJD2A Tudor -11.9%, G9a inh inconclusive, HP1b chromo inh 30.4%, PLK1 PBD block -6.7%, VDR inhibitor -6.2% and BAZ2B inh 9.5%.
Cc1cc(C)c(NC(=O)CSc2nc3c([nH]c4ccccc43)c(=O)n2C)c(C)c1 was read as JMJD2A Tudor 3.5%, G9a inh 2.1%[59 µM], HP1b chromo inh 26.0%[57 µM], VDR inhibitor 7.7% and BAZ2B inh -0.1%.
`CC(C)C(=O)NC(c1ccccc1)c1cc([N+](=O)[O-])c2cccnc2c1O` (stereo not drawn) gave JMJD2A Tudor inconclusive, G9a inh inconclusive, HP1b chromo inh -9.1%, PLK1 PBD block -11.9%, VDR inhibitor -5.6% and BAZ2B inh 5.62µM*.
Screening CC1=CC(=C(C#N)c2nc3ccccc3s2)C=C(C)N1CC1CCCO1 (stereo not drawn) returned JMJD2A Tudor 30.9%, G9a inh 17.6%, HP1b chromo inh 79.8%, PLK1 PBD block 26.7µM*, VDR inhibitor 4.5% and BAZ2B inh 21.6%.
`Cc1ccc2c(c1)c1c3n2CCN(C(=O)c2cccc(C(F)(F)F)c2)C3CCC1` (stereo not drawn) gave JMJD2A Tudor inconclusive, G9a inh 7.94µM*, HP1b chromo inh -24.1%, VDR inhibitor -3.4% and BAZ2B inh 28.2µM*.
Screening COC(=O)c1sccc1S(=O)(=O)N(CC(=O)NCc1ccc(C)cc1)c1ccc(Cl)cc1 returned JMJD2A Tudor -18.3%, G9a inh 2.2%[59 µM], HP1b chromo inh 28.5%, VDR inhibitor -12.5% and BAZ2B inh -6.7%.
`S=C(Nc1ccc(Cl)cc1Cl)Nn1cnnc1` gave JMJD2A Tudor -25.2%, G9a inh inconclusive, HP1b chromo inh -15.4%, PLK1 PBD block 6.7µM*, VDR inhibitor inconclusive and BAZ2B inh -32.5%.
`C=C(C(=O)c1ccccc1)C(C(=C)C(=O)c1ccccc1)c1ccc(OC)cc1` gave JMJD2A Tudor 15.6%, G9a inh 14.5%, HP1b chromo inh 68.5%, PLK1 PBD block 2.1%, VDR inhibitor -27.1% and BAZ2B inh 4.9%.
COc1ccc(NC(=O)c2cc(-c3ccccc3O)no2)cc1 was read as JMJD2A Tudor inconclusive, G9a inh 12.6µM*, HP1b chromo inh -15.8%, VDR inhibitor 12.0% and BAZ2B inh -28.0%.
Screening Cc1cc(N2CCN(C)CC2)nc2ccc(NC(=O)Nc3ccccc3Br)cc12 returned JMJD2A Tudor -21.0%, G9a inh inconclusive, HP1b chromo inh 11.0%, VDR inhibitor 9.9% and BAZ2B inh -13.9%[57.1 µM].
Screening CCOC(=O)c1ccc(NC(=O)C(C)Sc2nc(O)c(-c3ccccc3)c(=O)[nH]2)cc1 (stereo not drawn) returned JMJD2A Tudor -13.1%, HP1b chromo inh 14.3%, PLK1 PBD block -7.8%, VDR inhibitor -4.3% and BAZ2B inh -19.4%.
`CCN(CC(=O)NCc1ccc(Cl)cc1)C(=O)CN1C(=O)NC(C)(c2ccccc2)C1=O` (stereo not drawn) gave JMJD2A Tudor -11.1%, G9a inh 27.9%, HP1b chromo inh 27.2%, PLK1 PBD block -10.5%, VDR inhibitor -3.3% and BAZ2B inh -15.2%.
`O=C1C2C(C(=O)N1/N=C/c1cc(Br)cc([N+](=O)[O-])c1O)C1C=CC2C12CC2` (stereo not drawn) gave JMJD2A Tudor 79.4µM*, G9a inh inconclusive, HP1b chromo inh inconclusive, PLK1 PBD block -29.4%, VDR inhibitor inconclusive and BAZ2B inh inconclusive.
